Compounds without any hit were thinned out: in the full panel of roughly 83,000, 20% have a hit.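 How to read the values: 0–100, growth inhibition (40 = 60% inhibited); 0, no net growth; -100 to 0, cell death (-40 = 40% of starting cells died; -100 = all dead).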 Unmarked numbers belong to inactive results. Active and inactive are the calls of the source. The calls were made as follows: active = growth percent below 10; inactive = the rest.
Experiments:
Assay in all cases: NCI-60 one-dose screen, 48 h (100 = growth as untreated, 0 = no growth, -100 = all killed)
Conditions in all cases: 10 µM unless noted
RPMI-8226 leukemia = tested on: RPMI-8226 leukemia
OVCAR-8 ovarian = tested on: OVCAR-8 ovarian
OVCAR-5 ovarian = tested on: OVCAR-5 ovarian
OVCAR-4 ovarian = tested on: OVCAR-4 ovarian
SK-OV-3 ovarian = tested on: SK-OV-3 ovarian
IGROV1 ovarian = tested on: IGROV1 ovarian
OVCAR-3 ovarian = tested on: OVCAR-3 ovarian
HS 578T breast = tested on: HS 578T breast
T-47D breast = tested on: T-47D breast
BT-549 breast = tested on: BT-549 breast
MDA-MB-435 melanoma = tested on: MDA-MB-435 melanoma
SW-620 colon = tested on: SW-620 colon
MCF7 breast = tested on: MCF7 breast
HCT-116 colon = tested on: HCT-116 colon
HCC-2998 colon = tested on: HCC-2998 colon
KM12 colon = tested on: KM12 colon
NCI/ADR-RES ovarian = tested on: NCI/ADR-RES ovarian

SMILES | growth (RPMI-8226 leukemia) | growth (OVCAR-8 ovarian) | growth (OVCAR-5 ovarian) | growth (OVCAR-4 ovarian) | growth (SK-OV-3 ovarian) | growth (IGROV1 ovarian) | growth (OVCAR-3 ovarian) | growth (HS 578T breast) | growth (T-47D breast) | growth (BT-549 breast) | growth (MDA-MB-435 melanoma) | growth (SW-620 colon) | growth (MCF7 breast) | growth (HCT-116 colon) | growth (HCC-2998 colon) | growth (KM12 colon) | growth (NCI/ADR-RES ovarian)
CC(=O)CCC(=O)OCc1cc(=O)c(O)co1 | 107% | 108% | 93.5% | 112% | 128% | 98.6% | 106% | 103% | 111% | 102% | 106% | 97% | 99% | 97.3% | 87.3% | 93.5% | 
CC(C)(C)[Si](C)(C)OC1[C@@H](O[Si](C)(C)C(C)(C)C)[C@@H](CNC(=O)NC(=O)CCl)O[C@H]1n1cnc2c(NC(=O)Nc3ccccc3)ncnc21 (some centres not stated) | 16.7% | 1.14% (active) | 5.37% (active) |  | -92.9% (active) | -50.4% (active) | -82.1% (active) | -4.28% (active) | -45.7% (active) |  | -79.1% (active) | -49.7% (active) | -71.8% (active) | -99% (active) |  | -79.4% (active) | 20.3%
C/C(=N\NC(=O)CSc1nc2ccccc2c(=O)n1CCc1ccc(S(N)(=O)=O)cc1)c1ccccn1 | 30.9% | 22.8% | 39.8% |  | 20.8% | 45.5% | 12.5% | 73.7% | 28.4% | 59.4% | 33.4% |  | 34.5% | 24.5% | 39.3% | 21.3% | 74.4%
O=S(=O)(NCCNc1nccc(-c2c(-c3cccc(O)c3)nc3occn23)n1)c1ccc(Cl)cc1 | 105% | 105% | 143% | 126% | 99.8% | 95% | 113% | 108% | 91.7% | 116% | 45.4% | 125% | 82% | 87.6% | 135% | 91.3% | 
COc1cc(/C=N/NC(=O)c2cnn3c2NC(c2ccccc2)C3)ccc1Oc1ccccc1 (configuration not stated) | 56.1% |  | 59.6% | 31.7% | 27.6% | 33.8% | -23.4% (active) | 37.8% | 28.6% | 6.76% (active) | -22.9% (active) | 24.9% | 9.6% (active) | 1.82% (active) | 57.3% | 16.6% | 41.3%
COC(=O)C(CC=O)C(=O)C(=O)Nc1cccc(C(F)(F)F)c1 (configuration not stated) |  | 90.5% | 112% | 105% | 93.5% | 102% | 106% | 90.6% | 77.4% | 101% | 107% | 95.6% | 104% | 90.1% | 97% | 100% | 107%
CCOC(=O)Oc1c(OC)cc(C(=O)c2ccc(OC)c(O)c2OC)cc1OC | 21% |  | 76.6% |  | 31.6% | 41.8% | -1.93% (active) | 14.7% | 43.8% | 40.1% | -47.4% (active) | 20.5% | 19.5% | 9.57% (active) | 39.7% | 25.7% | -9.66% (active)
COc1cc(/C=C\c2cc(OC)c(OC)c(OC)c2)cc(NC(=O)/C=C/c2cc(OC)c(OC)c(OC)c2)c1OC | 45% | 56.6% | 77.3% |  | 50.8% | 52.8% | 51.1% | 68.6% | 19.6% | 26.2% | -13.1% (active) | 57% | 27.6% | 41.1% | 70.8% | 28.7% | 17.8%
CCN(c1ccccc1)S(=O)(=O)c1cc([N+](=O)[O-])ccc1Cl | 43.8% | 79.8% | 67.4% |  | 55.3% | 54% | 74.7% |  | 26.6% | 49.4% | 62.3% | 46.3% | 52.6% | 24.6% | 110% |  | 42.2%
O=C(/C=C/c1c(-c2ccc(Cl)cc2)nn(-c2ccccc2)c1C(F)(F)F)c1ccc(Cl)cc1 |  |  | 102% | 89% | 82.7% | 102% | 95.3% | 92.2% | 64.8% | 97.4% | 97.9% | 104% | 61.8% | 63.4% | 103% | 84.8% | 97.4%
N#C/C(=C\c1cccc(C#N)c1)c1ccccc1 |  | 111% | 100% | 98.8% | 105% | 107% | 105% | 106% | 78.7% | 102% | 100% |  | 105% | 94.2% | 93.1% | 102% | 101%
COc1cc(C(=O)Nc2cc3c(cc2Oc2cc(C)cc(C)c2)C(=O)N(C)[C@@H](CC(=O)N(C)O)C(=O)N3)c(Br)c(OC)c1OC | -26.2% (active) | 0.573% (active) | -18.6% (active) |  | -0.559% (active) | -22.5% (active) | -35.5% (active) | -18.1% (active) | 1.62% (active) | -30.2% (active) | -86.2% (active) | -2.61% (active) | -14.8% (active) | -35.5% (active) | -45.6% (active) | -28.6% (active) | 17.9%
COc1cc2cc(Oc3cccc(NC(=O)Nc4cc(C(F)(F)F)cc(C(F)(F)F)c4)c3)c(C)nc2cc1OC | 1.15% (active) |  | 14.6% | 27.9% | -1.05% (active) | 19.8% | 1.71% (active) |  | 7.52% (active) | 1.44% (active) | -2.55% (active) | 15.9% | 0.59% (active) | 3.73% (active) | 21.3% | 5.61% (active) | 7.03% (active)
CCOC(=O)c1nc2c3ccccc3ccn2c1C(=O)OCC | 96.4% | 111% | 98% | 107% | 109% | 96.5% | 106% |  | 98.2% | 103% | 105% |  | 95.9% | 104% | 103% |  | 96%
O=C1C=CC(=O)N1c1cccc(Cl)c1 | 95.6% | 107% | 111% |  | 108% | 117% | 90.1% |  | 93.7% | 108% | 101% | 76% | 112% | 89.7% | 104% | 104% | 98.3%
Cc1ccc(-n2nc3c(c(C#N)c2=O)CC(c2ccccc2[N+](=O)[O-])C([N+](=O)[O-])=C3O)cc1 (configuration not stated) |  | 90.2% | 99.8% | 75.2% |  | 86.2% | 87.5% | 77.7% | 65.5% | 93.2% | 96.7% | 89.1% | 55.4% | 86.9% | 116% | 82.3% | 99.8%
CNCCn1c(=O)c2cc(OC)c(OC)cc2c2ccc3cc4c(cc3c21)OCO4 | -27.6% (active) |  | 4.57% (active) | -10.9% (active) | -0.269% (active) | 0.994% (active) | -6.33% (active) | 4.39% (active) | 6.22% (active) | -19.8% (active) | -61% (active) | -47.4% (active) | 7.12% (active) | 2.87% (active) | -51.6% (active) | 3.17% (active) | 4.99% (active)
Cc1ncc(C(=O)Nc2ccc(CN3CCN(C)CC3)c(C(F)(F)F)c2)cc1C#Cc1cnc(N)cc1C#N | -7.94% (active) | -66.4% (active) | -94.1% (active) |  | 20.6% | 5.92% (active) | 39.5% |  | 57.8% | 38% | -95.8% (active) | -57.4% (active) | -75.6% (active) | -71.5% (active) | 54.5% | -83.1% (active) | -46.8% (active)
CCCCCCCC(=O)OCC/C=C/C1OC1C1OC(=O)/C=C\C=C\C(=O)N(C(C)=O)C(=O)/C=C(/C)CCC2OC2C1OC(=O)NC(C)=O (configuration not stated) | 45.2% | 85.1% | 79.5% | 97.2% | 96% | 62.7% | 61.2% |  | 10.8% | 92.5% | 79% | 83.1% | 20.4% | 3.69% (active) | 72.1% | 44.1% | 78.1%
COc1cc(NC(=O)CSc2nc3ccc(C)cc3c(=O)n2Cc2ccccc2)cc(OC)c1OC |  | 41.3% | 96.3% | 23.9% | 40% | 74.3% | 43.8% | 44.9% | 22.8% | 53.3% | 67.3% | 81.3% | 71% | 43.4% | 76% | 57.9% | 66.3%
Cc1nc2ccc(Cl)cn2c1-c1nnc(SCc2ccc([N+](=O)[O-])cc2)o1 | 81.9% | 36.8% | 83.7% | 32.5% |  | 62.3% | 66.8% | 45.6% | 79.8% | 12.9% | 61.2% | 76.1% | 55.2% | 58.4% | 83.5% | 72.9% | 36.1%
Cc1cc2c(c(C)c1Cl)C(=O)/C(=C/c1ccc(O)c(O)c1)O2 |  | 99.8% | 117% | 96.3% |  | 96.9% | 109% | 94% | 90.5% | 104% | 106% | 105% | 89.4% | 112% | 112% |  | 104%
COC1=CC(=O)c2ccccc2C1=O | 73% | 65.4% | 107% |  | 101% | 83.6% | 24.5% | 100% | 59% | 85% | -48.2% (active) | 108% | 56.9% | 29.9% | 107% | 94.8% | 60.8%

Source: PubChem BioAssay (NCI)
